From PubChem BioAssay (NCATS)
Inconclusive results are not listed. Calls of active or inactive are those of the source. Unless noted, calls follow the shape of the dose curve; as a rule, active = well fitted curve in the direction sought with a large enough effect; inconclusive = small, poorly fitted or top-dose-only effect, or another doubt; inactive = no such curve, though single readings can be large; an effect the other way counts as inactive or inconclusive.

Columns and labels:
[1] = target: Lysosomal acid glucosylceramidase (Homo sapiens) (UniProt P04062); test: Glucocerebrosidase-p2 (AID 348; in the data active = potency below about 10 µM; also: potency is read from the fitted curve at half-maximal effect); settings: purified GBA, blue fluorogenic substrate, 40 min
How it was run: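 Normal human glucocerebrosidase (0.2 nM) with blue fluorogenic substrate (80 uM final) in citrate/phosphate pH 5.9 with 10mM sodium taurocholate, 0.01% tween-20; 40 min RT, NaOH/glycine stop; fluorescence Ex 365/Em 440; AC50 from a titration from 0.6 nM upwards.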

[2] = AP1 Signaling Pathway (AID 357; active = well fitted curve in either direction with a large enough effect, not every such curve was filed as active;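 also: ME-180 reporter cells stimulated with EGF at its EC50 level; % is scaled to controls: 0 for no effect and ±100 for the full control effect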); settings: ME-180 AP-1-bla reporter, EGF-induced, beta-lactamase ratio, 5 h; at 7.69 µM (top of the series) unless noted
How it was run: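 Cells are seeded overnight, exposed to compound titrations and an EC50 level of EGF for 5 hours at 37 °C, then loaded with CCF4 dye for 2.5 hours. Beta-lactamase activity under the AP-1 element is read as a blue/green ratio.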

[3] = target: Cytochrome P450 1A2 (Homo sapiens) (UniProt P05177); test: p450-cyp1a2 (AID 410; calls by dose curve; also: potency is read from the fitted curve at half-maximal effect); settings: recombinant CYP1A2, luciferin-ME demethylation, luminescence; series mostly up to 57 µM
How it was run: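 20nM CYP1A2, 100uM Luciferin-ME (=Km), 100mM KPO4; cpd 10 min RT; +NADPH regen, 60 min RT; stop/detect 20 min; luminescence. Normalized to furafylline 57 uM = full inhibition.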

[4] = Stat Signaling Pathway (AID 446; active = well fitted curve in either direction with a large enough effect, not every such curve was filed as active;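 also: ME-180 cervical cancer cells given 40 pM IL-6 alongside compound; SIE-controlled beta-lactamase reporter measured as 460/530 nm FRET emission ratio; % is scaled to controls: 0 for no effect and ±100 for the full control effect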); settings: ME-180 (cervical carcinoma) SIE beta-lactamase reporter, IL-6 stimulated, 5 h; at 7.69 µM (top of the series) unless noted
How it was run: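 Overnight-plated ME-180 cells bearing a STAT Inducible Element beta-lactamase reporter; 5 h co-exposure to compound and 40 pM IL-6; values normalized to 300 pM IL-6 and 125 nM JAK inhibitor controls.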

[5] = target: Glucocorticoid receptor (Homo sapiens) (UniProt P04150); test: GR-GFP Redistribution (AID 450;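 active = compounds whose dose series gives a full or clear partial fitted curve of increased nuclear translocation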; also: potency is read from the fitted curve at half-maximal effect); settings: U2OS GR-GFP nuclear translocation, laser cytometry, 2 h
[6] = target: Glucocorticoid receptor (Homo sapiens) (UniProt P04150); test: GR-EFC Redistribution (AID 451; calls by dose curve; also: potency is read from the fitted curve at half-maximal effect); settings: CHO-K1 GR-EFC translocation, beta-gal luminescence, 2 h
How it was run: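 CHO-K1 cells stably expressing nuclear-localized β-gal enzyme acceptor and GR fused C-terminally to the enzyme donor fragment; ligand-driven nuclear translocation restores β-gal by complementation. Compounds titrated up to 46 uM final, 2 h at 37 °C; luminescence read.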

[7] = target: Mitogen-activated protein kinase 10 (Mus musculus) (UniProt Q61831); test: JNK3 AlphaScreen Assay (AID 530; active = well fitted curve in either direction with a large enough effect, not every such curve was filed as active;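 also: kinase came from lysate of stimulated human HepG2 cells; signal reports phosphorylation of biotinylated GST-cJun 1-79 at Ser73 with 10 µM ATP; % is scaled to controls: 0 for no effect and ±100 for the full control effect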); settings: JNK3 lysate, c-Jun phosphorylation; series mostly up to 57.1 µM
How it was run: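 Biotinylated GST-cJun(1-79) served as substrate for JNK3 in HepG2 lysates stimulated with IL-1beta and TNF-alpha. ATP was 10 uM final, pH 7.6. Ser73 phosphorylation was quantified by AlphaScreen (680 nm excitation).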

[8] = target: 3',5'-cyclic-AMP phosphodiesterase 4B (Homo sapiens) (UniProt Q07343); test: qHTS Assay for Inhibitors of PDE-IV (AID 607; active = well fitted activation curve with a large enough effect in the main read-out, with a control signal flat, not every such curve was filed as active; also: % of control where 0% means no effect); settings: HEK293 ACTOne CNG channel cells, membrane potential fluorescence; series mostly up to 22.9 µM
How it was run: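 Live HEK293 cells with a modified cyclic nucleotide-gated (CNG) channel report intracellular cAMP via membrane-potential dye fluorescence (ex 535/em 590 nm). Endogenous PDE-IV was targeted. Compounds were tested at up to 22.9 uM final; RO 20-1724 100 uM served as control.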

[9] = target: Cytochrome P450 3A4 (Homo sapiens) (UniProt P08684); test: qHTS Assay for Activators of Cytochrome P450 3A4 (AID 885); settings: recombinant CYP3A4, Luciferin-PPXE luminescence, 60 min; series mostly up to 57.1 µM; also: nearly all actives have a fitted effect of over 65% in size
How it was run: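 Using 20nM recombinant human CYP3A4 in potassium phosphate (200mM), substrate Luciferin-PPXE at 25uM, luminescent luciferin detection followed a 60-min RT NADPH reaction; data scaled to 57 uM ketoconazole.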

[10] = qHTS Assay for Lipid Storage Modulators (AID 1519; calls by dose curve); settings: Drosophila S3 cells, BODIPY lipid droplet/cell ratio, laser cytometry, cells loaded with oleic acid; for activity change, negative = inhibition: at 57.5 µM (top of the series)
How it was run: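 Cells seeded at 5,000 per well were treated with compounds over a concentration series and loaded with oleic acid (400 uM, as added). Lipid droplet fluorescence (488 nm excitation, 500-530 nm channel) was read by laser-scanning cytometry and normalized to 20 uM Triacsin C.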

[11] = target: Dual specificity protein kinase CLK4 (Homo sapiens) (UniProt Q9HAZ1); test: qHTS Assay for Inhibitors of CDC-like Kinase 4 (Kinase-Glo Assay) (AID 1770); settings: recombinant Clk4, Kinase-Glo ATP depletion luminescence; series mostly up to 66.7 µM; also: nearly all actives have a fitted effect of over 65% in size; also: potency is read from the fitted curve at half-maximal effect
How it was run: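 Clk4 25 nM, RS peptide 100 uM, ATP 1 uM, pH 7.5 Tris, 10 mM MgCl2, 2.5 mM DTT; 4.5 h RT; ATP depletion read by Kinase-Glo luminescence.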

[12] = target: Dual specificity protein kinase CLK4 (Homo sapiens) (UniProt Q9HAZ1); test: qHTS Assay for Inhibitors of CDC-like Kinase 4 (ADP-Glo Assay) (AID 1771); settings: recombinant CLK4, ADP-Glo luminescence; series mostly up to 80 µM; also: nearly all actives have a fitted effect of over 70% in size; also: potency is read from the fitted curve at half-maximal effect
How it was run: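 25 nM Clk4, 100 uM RS peptide, 1 uM ATP (final); 2 mM MgCl2, 0.5 mM EGTA, 2.5 mM DTT, 0.01% Triton X-100; 1 hr RT. ADP-Glo readout: ATP depletion 45 min, conversion/luciferase 30 min, luminescence.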

[13] = target: Ubiquitin carboxyl-terminal hydrolase 1 (Homo sapiens) (UniProt O94782); test: Inhibitors of USP1/UAF1: Pilot qHTS (AID 504865); settings: purified USP1/UAF1, Ub-rhodamine cleavage fluorescence; series mostly up to 54.9 µM; also: nearly all actives have a fitted effect of over 35% in size; also: potency is read from the fitted curve at half-maximal effect
How it was run: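 Enzyme-free wells gave the negative control, while test wells held 1nM USP1/UAF1 preincubated with compound for 15 min at room temperature. Ub-Rho at 150nM final started the reaction, and fluorescence at 480/540 nm was recorded kinetically.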

[14] = Primary qHTS for small molecule stabilizers of the endoplasmic reticulum resident proteome: Secreted ER Calcium Modulated Protein (SERCaMP) assay (AID 1508630); settings: SH-SY5Y GLuc-SERCaMP (Gaussia luciferase released on ER calcium loss) secretion, thapsigargin, luminescence; series mostly up to 38.4 µM; also: % is scaled to controls: 0 for no effect and ±100 for the full control effect
How it was run: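 The SH-SY5Y reporter protocol was run at 3 concentrations up to 38.3 uM (primary) or 11 concentrations (follow-up): 16 h compound, 100 nM thapsigargin for 4 h, then extracellular luciferase luminescence.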

[15] = NFAT Signaling Pathway (AID 444; active = well fitted curve in either direction with a large enough effect, not every such curve was filed as active); settings: Jurkat NFAT-bla M1, carbachol, beta-lactamase ratio, 5 h; at 7.69 µM (top of the series) unless noted
How it was run: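 Jurkat cells carrying an NFAT-driven β-lactamase reporter and co-transfected muscarinic M1 receptor were treated with compound plus carbachol (1 uM final, an EC50 level) for 5 h at 37 °C. CCF4 loading followed for 1 h at RT; 460/530 nm ratio gave %activity.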

[16] = target: Dual specificity protein kinase CLK4 (Homo sapiens) (UniProt Q9HAZ1); test: qHTS Assay for Inhibitors of CDC-like Kinase 4 (ADP-FP Assay) (AID 1795); settings: Transcreener ADP fluorescence polarization; series mostly up to 50 µM;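 also: recombinant human CLK4 phosphorylating RS repeat peptide at 1 µM ATP; % is scaled to controls: 0 for no effect and ±100 for the full control effect; nearly all actives have a fitted effect of over 60% in size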
How it was run: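 Kinase activity was followed as ADP output, converted from fluorescence polarization with a calibration curve. Reactions ran one hour at low ATP (1 uM) with RS peptide substrate.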

[17] = target: Cytochrome P450 3A4 (Homo sapiens) (UniProt P08684); test: qHTS Assay for Inhibitors and Substrates of Cytochrome P450 3A4 (AID 884); settings: recombinant CYP3A4, Luciferin-PPXE luminescence; series mostly up to 57.1 µM; also: potency is read from the fitted curve at half-maximal effect; nearly all actives have a fitted effect of over 50% in size
How it was run: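 Luminescent readout of luciferin produced by CYP3A4 (20 nM) dealkylation of Luciferin-PPXE, 25 uM (its KM). NADPH-driven reaction ran 60 min at RT after 10 min compound preincubation; data scaled to 57 uM ketoconazole as 100% inhibition.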

[18] = target: Cytochrome P450 2C19 (Homo sapiens) (UniProt P33261); test: qHTS Assay for Inhibitors and Substrates of Cytochrome P450 2C19 (AID 899); settings: recombinant CYP2C19, luciferin-H EGE luminescence; series mostly up to 57.1 µM; also: potency is read from the fitted curve at half-maximal effect; nearly all actives have a fitted effect of over 60% in size
How it was run: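 In 50mM KPO4, the reaction held 5nM enzyme and KM-level (10uM) Luciferin-H EGE; it ran 60 min at 37C after NADPH regeneration and a 10 min compound preincubation. Luminescence values were scaled to 57uM ketoconazole as complete inhibition.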

[19] = measured here: cell count channel max response
[20] = measured here: lipid channel max response

Dual specificity protein kinase CLK4 (Homo sapiens), sequence (Q9HAZ1 whole entry, looked up): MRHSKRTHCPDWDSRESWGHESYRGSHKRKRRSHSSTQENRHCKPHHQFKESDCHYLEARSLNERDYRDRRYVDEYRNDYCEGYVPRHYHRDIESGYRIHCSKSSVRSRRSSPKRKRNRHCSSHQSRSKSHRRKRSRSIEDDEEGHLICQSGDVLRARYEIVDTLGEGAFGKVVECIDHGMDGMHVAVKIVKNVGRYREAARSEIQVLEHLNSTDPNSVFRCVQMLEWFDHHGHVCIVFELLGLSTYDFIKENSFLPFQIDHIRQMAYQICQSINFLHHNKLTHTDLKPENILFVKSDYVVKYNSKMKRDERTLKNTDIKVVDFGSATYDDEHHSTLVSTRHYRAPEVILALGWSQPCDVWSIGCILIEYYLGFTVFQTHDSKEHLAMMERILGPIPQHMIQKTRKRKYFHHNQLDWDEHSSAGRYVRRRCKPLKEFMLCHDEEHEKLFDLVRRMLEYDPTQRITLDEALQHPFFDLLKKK
Ubiquitin carboxyl-terminal hydrolase 1 (Homo sapiens), sequence (O94782 whole entry, looked up): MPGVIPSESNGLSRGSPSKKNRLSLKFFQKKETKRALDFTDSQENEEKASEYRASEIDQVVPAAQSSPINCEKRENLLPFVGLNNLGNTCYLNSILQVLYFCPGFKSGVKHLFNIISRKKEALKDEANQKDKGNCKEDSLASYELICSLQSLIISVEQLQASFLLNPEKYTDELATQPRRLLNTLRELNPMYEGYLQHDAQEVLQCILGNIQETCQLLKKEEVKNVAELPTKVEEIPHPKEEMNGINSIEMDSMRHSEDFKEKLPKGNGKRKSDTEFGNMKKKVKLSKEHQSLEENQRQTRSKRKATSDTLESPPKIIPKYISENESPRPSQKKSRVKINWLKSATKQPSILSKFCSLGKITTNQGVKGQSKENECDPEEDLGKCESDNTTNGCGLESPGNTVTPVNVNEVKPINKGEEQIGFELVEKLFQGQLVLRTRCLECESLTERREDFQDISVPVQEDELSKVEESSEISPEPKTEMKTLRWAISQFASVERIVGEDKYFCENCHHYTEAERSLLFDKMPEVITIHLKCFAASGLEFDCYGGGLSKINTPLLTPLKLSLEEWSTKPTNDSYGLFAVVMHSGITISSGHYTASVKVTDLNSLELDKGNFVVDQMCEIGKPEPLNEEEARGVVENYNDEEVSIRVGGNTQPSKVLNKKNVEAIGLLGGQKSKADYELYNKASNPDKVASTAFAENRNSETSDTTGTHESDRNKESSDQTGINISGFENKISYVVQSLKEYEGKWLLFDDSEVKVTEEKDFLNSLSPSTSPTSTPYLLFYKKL
Lysosomal acid glucosylceramidase (Homo sapiens), sequence (P04062 whole entry, looked up): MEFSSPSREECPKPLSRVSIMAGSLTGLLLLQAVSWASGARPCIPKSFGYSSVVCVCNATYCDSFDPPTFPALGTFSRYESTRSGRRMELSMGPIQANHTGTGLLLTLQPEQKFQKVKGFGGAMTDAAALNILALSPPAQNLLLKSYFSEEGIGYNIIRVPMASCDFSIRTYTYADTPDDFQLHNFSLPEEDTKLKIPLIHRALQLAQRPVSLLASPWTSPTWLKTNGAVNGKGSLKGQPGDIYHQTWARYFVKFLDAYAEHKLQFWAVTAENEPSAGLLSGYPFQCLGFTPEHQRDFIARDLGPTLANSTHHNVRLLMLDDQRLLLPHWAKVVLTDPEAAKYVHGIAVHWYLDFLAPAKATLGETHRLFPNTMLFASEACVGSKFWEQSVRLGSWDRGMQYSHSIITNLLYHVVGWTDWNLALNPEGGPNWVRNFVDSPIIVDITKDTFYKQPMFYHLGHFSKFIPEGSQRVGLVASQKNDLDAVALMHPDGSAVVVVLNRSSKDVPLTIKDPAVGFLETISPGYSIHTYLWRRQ
Cytochrome P450 1A2 (Homo sapiens), sequence (P05177 whole entry, looked up): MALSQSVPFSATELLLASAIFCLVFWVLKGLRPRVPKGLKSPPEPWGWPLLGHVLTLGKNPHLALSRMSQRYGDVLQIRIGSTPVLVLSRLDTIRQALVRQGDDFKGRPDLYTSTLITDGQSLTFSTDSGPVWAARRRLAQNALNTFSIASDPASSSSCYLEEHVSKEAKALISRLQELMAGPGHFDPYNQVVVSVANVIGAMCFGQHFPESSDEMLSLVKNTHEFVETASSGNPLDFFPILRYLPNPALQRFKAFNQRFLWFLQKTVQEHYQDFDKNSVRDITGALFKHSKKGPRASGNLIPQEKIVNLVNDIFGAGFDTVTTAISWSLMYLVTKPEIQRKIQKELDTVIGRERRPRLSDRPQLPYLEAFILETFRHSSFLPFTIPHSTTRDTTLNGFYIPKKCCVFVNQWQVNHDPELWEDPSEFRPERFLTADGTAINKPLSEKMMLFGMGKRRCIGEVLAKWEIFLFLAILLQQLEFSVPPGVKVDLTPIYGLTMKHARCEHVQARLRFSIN
3',5'-cyclic-AMP phosphodiesterase 4B (Homo sapiens), sequence (Q07343 whole entry, looked up): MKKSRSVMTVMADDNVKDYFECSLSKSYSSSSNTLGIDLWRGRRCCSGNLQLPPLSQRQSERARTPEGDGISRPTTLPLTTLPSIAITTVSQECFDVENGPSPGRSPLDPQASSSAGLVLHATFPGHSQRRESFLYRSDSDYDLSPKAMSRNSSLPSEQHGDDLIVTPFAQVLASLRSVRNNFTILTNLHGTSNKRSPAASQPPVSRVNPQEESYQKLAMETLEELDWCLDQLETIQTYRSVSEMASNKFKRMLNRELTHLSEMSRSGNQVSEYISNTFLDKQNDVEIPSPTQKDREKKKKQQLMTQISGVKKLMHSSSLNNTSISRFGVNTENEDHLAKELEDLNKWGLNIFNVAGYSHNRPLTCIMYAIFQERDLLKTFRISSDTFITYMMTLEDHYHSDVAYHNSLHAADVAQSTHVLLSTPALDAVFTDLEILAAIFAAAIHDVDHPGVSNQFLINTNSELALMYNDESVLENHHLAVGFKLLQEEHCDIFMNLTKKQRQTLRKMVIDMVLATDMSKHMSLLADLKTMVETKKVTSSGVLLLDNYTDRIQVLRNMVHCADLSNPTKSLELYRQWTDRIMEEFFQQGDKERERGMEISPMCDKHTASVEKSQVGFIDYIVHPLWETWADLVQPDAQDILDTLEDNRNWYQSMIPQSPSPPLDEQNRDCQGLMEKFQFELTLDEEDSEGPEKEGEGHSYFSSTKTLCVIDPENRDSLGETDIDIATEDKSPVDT
Cytochrome P450 3A4 (Homo sapiens), sequence (P08684 whole entry, looked up): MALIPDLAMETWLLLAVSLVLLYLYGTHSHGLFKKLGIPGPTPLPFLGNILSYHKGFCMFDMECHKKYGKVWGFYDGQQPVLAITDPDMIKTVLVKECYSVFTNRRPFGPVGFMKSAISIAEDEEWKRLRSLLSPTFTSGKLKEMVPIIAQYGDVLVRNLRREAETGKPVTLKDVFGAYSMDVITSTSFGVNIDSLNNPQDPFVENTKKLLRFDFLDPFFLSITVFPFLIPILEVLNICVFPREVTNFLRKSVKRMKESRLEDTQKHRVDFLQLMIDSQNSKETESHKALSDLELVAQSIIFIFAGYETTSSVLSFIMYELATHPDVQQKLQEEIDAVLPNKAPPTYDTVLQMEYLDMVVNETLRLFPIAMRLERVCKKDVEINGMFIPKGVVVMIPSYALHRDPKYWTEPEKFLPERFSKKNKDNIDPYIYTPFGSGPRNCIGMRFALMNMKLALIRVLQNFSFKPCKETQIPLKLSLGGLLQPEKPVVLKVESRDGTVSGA
Glucocorticoid receptor (Homo sapiens), sequence (P04150 whole entry, looked up, the tested form may be a part): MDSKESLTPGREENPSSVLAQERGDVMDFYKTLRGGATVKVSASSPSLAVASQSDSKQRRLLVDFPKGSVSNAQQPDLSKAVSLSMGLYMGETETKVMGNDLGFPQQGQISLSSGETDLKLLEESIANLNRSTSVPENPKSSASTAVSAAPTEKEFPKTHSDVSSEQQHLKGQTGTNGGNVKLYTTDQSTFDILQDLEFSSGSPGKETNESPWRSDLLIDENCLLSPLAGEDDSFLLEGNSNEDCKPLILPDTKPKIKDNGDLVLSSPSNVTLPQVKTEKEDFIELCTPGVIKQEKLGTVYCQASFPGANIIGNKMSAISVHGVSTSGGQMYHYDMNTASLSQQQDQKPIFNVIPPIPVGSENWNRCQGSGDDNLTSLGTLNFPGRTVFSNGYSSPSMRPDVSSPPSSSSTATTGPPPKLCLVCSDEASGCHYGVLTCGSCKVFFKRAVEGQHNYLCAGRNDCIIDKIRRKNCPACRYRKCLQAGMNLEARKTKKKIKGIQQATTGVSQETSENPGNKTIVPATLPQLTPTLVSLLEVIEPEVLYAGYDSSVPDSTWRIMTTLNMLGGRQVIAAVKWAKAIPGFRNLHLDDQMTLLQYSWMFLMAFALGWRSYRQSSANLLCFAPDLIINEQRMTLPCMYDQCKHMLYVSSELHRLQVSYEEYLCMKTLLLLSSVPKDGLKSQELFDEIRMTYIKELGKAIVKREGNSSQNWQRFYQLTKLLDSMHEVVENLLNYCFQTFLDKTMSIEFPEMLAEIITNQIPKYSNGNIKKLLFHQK
Cytochrome P450 2C19 (Homo sapiens), sequence (P33261 whole entry, looked up): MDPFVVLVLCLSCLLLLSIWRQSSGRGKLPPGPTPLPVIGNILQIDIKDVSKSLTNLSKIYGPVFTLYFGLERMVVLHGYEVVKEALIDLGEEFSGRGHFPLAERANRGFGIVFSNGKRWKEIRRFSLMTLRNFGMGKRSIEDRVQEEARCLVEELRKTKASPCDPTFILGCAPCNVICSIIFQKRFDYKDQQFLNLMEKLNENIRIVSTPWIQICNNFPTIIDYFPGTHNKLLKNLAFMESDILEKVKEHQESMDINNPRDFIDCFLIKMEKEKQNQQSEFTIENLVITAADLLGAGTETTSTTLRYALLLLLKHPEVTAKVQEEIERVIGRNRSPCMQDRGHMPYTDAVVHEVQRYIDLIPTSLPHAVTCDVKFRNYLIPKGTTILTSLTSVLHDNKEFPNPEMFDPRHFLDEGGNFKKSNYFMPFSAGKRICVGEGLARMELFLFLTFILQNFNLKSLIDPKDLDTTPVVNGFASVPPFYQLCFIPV

Compound | Potency [1] | activity change, negative = inhibition [2] | Potency [3] | activity, negative = inhibition [4] | Potency [5] | Potency [6] | outcome [7] | Potency [8] | Potency [9] | activity change, negative = inhibition [10] | max response [10, 19] [%] | max response [10, 20] [%] | Potency [11] | Potency [12] | Potency [13] | Potency [14] | activity change, negative = inhibition [15] | Potency [16] | Potency [17] | Potency [18]
CC(=O)NCCNc1ncnc2ccc(-c3cccc(NS(C)(=O)=O)c3)cc12 | > 11.4 µM (inactive) | 3.51% (inactive) | 15.8 µM (active) | 6.44% (inactive) | > 46 µM (inactive) | > 46 µM (inactive) | inactive | inactive | inactive | 1.93% (inactive) | 24.3 | 24.6 | 12.6 µM (active) | 12.6 µM (active) | inactive | inactive | – | – | – | –
CCNc1ncc2nc(-c3ccc(OC)cc3)c(=O)n(CCOC)c2n1 | – | -6.96% (inactive) | 1.26 µM (active) | -11.3% (inactive) | > 9.22 µM (inactive) | > 46 µM (inactive) | inactive | inactive | inactive | 4.42% (inactive) | 20.7 | 27.3 | inactive | inactive | inactive | inactive | 6.8% (inactive) | inactive | – | –
O=c1c(-c2cccs2)nc2cnc(N3CCOCC3)nc2n1Cc1ccc(F)cc1 | > 11.4 µM (inactive) | 27.4% (inactive) | 20 µM (active) | – | > 9.22 µM (inactive) | > 46 µM (inactive) | inactive | inactive | inactive | -2.08% (inactive) | 18.9 | 13.5 | inactive | inactive | inactive | inactive | 27.2% (inactive) | – | – | –
COCCn1c(=O)c(-c2ccc(F)cc2)nc2cnc(OC)nc21 | > 11.4 µM (inactive) | -3.31% (inactive) | – | -15% (inactive) | > 9.22 µM (inactive) | > 46 µM (inactive) | inactive | inactive | – | 4.45% (inactive) | 6.98 | 9.8 | inactive | inactive | inactive | inactive | 15.2% (inactive) | – | – | –
Cc1ccccc1-c1nccc(NCc2cccs2)n1 | – | -5.62% (inactive) | 0.501 µM (active) | 3.98% (inactive) | – | > 46 µM (inactive) | inactive | inactive | inactive | 6.73% (inactive) | -2.46 | 6 | inactive | inactive | 25.1 µM (active) | inactive | 1.22% (inactive) | inactive | 2 µM (active) | 3.98 µM (active)
